Bioassay records from PubChem BioAssay.
This is a sample that favours compounds with a hit; in the whole collection about 4.6% have one here.
D1 antagonist = Antagonist of Human D 1 Dopamine Receptor: qHTS | D(1A) dopamine receptor (Homo sapiens), P21728 | HEK293 TREx D1 cells, calcium flux, dopamine EC80; hits give low values | activity change, negative = inhibition, % at 10 µM | actives 3.2% (n = 360,000); in the data active means activity change below about -30%; further: on the % scale 0 is the no-effect control and ±100 the full control effect
Target sequence (P21728 whole entry, looked up): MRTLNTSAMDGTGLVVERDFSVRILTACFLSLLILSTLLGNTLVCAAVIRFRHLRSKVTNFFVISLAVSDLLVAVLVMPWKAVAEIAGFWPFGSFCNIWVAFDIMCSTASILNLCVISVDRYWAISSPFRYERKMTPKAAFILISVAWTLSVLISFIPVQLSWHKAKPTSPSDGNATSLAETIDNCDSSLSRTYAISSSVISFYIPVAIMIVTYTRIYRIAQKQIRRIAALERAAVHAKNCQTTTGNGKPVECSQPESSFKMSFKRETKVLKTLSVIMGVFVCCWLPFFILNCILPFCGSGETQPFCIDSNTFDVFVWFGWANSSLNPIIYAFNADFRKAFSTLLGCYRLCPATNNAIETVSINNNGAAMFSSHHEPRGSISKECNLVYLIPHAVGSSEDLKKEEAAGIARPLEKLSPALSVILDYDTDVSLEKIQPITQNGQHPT
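Antagonism measured as reduced calcium response to an EC80 dopamine addition following 180 s compound pre-read; cells were inducible HEK293 Trex D1 plated overnight at 30 C, read kinetically at 1 cycle/sec.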
D1 ag = Allosteric Agonists of the Human D1 Dopamine Receptor: qHTS; D(1A) dopamine receptor (Homo sapiens), P21728; HEK293 T-REx D1 cells, calcium flux, agonist mode; activation, % at 2 µM; actives 1% (n = 360,000); AID 504660, 2011; further: 0% is about no effect
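Agonism was scored from calcium flux recorded over 180 s (1 read/s) after pintool compound addition, following a 10-cycle baseline. Cells were inducible force-coupled HEK293 TREx D1, plated overnight at 30 C and loaded with no-wash calcium dye.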
TRHR agonist = qHTS for Small Molecule Agonists and Allosteric Enhancers of Human TRH Receptor: Primary Screen for Agonists; actives 0.18% (n = 360,000); AID 493084, 2011; TRHR cells, calcium flux fluo-8, FDSS agonist mode; activation, % at 2 µM; further: 0% is about no effect
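In this calcium-flux screen, cells bearing human TRHR are dye-loaded with fluo-8, baselined for 10 cycles, then exposed to library compounds; positive kinetic calcium responses during the agonist phase mark hits, with TRH as control.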
D1 PAM = Potentiators of Human D1 Dopamine Receptor: qHTS; D(1A) dopamine receptor (Homo sapiens), P21728; potentiation, % at 10 µM; actives 0.036% (n = 360,000); HEK293 TREx D1 cells, calcium flux, dopamine EC20 potentiation; in the data active means potentiation above about 30%; further: 0% is about no effect
TRHR PAM = qHTS for Small Molecule Agonists and Allosteric Enhancers of Human TRH Receptor: Primary Screen for Enhancers. actives 0.66% (n = 360,000). Thyrotropin-releasing hormone receptor (Homo sapiens), P34981. enhancement, % at 2 µM. TRHR cells, fluo-8 calcium fluorescence, EC20 TRH enhancement; in the data active means enhancement above about 30%; further: 0% is about no effect
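Enhancer read-out: after compound pinning and an initial kinetic agonist-mode read, an EC20 of TRH (10 nM final) was injected and fluo-8 calcium signal (Ex 480/Em 530) followed at 1 s/cycle for 100 cycles in TRHR-expressing cells.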
* = called active by the depositor; · = no result given; ! = a repeat was not active. Unless noted, no stated cut-off is given here; in the data, active means activation above about 30%; inactive means the rest.

SMILES | D1 antagonist | D1 ag | TRHR agonist | D1 PAM | TRHR PAM
CC(C)NC(=O)C1CCN(C2CCN(C(=O)Cc3ccc4c(c3)OCO4)CC2)CC1 | -33* | 0 | 0 | -4 | -1
COc1cccc(/C=C/C(=O)NNC(=O)c2ccncc2)c1 | -6 | 3 | 0 | -5 | -4
Cc1ccc(-c2cc(-c3ccccc3)c(C#N)c(SCC(O)CS(=O)(=O)Cc3ccccc3)n2)cc1 (stereo unspecified) | -39* | 11 | 1 | 1 | 5
COc1ccc2sc(N(Cc3cccnc3)C(=O)CCc3ccccc3)nc2c1 | · | 34* | -1 | -2 | 12
CCOC(=O)Cn1c(=O)n(CC2CCCO2)c2nc(-c3ccccc3Cl)nc(C(N)=O)c21 (stereo unspecified) | -17 | 1 | -1 | 0 | -1
CCN(CC)CCNC(=O)c1cc2c(-c3ccc(Cl)cc3)nn(C)c2s1 | 8 | 6 | 2 | 0 | 6
COc1cccc(-c2nc3ccccc3s2)c1O | -3 | 3 | 1 | -2 | 0
N/C(=C\C(=O)c1cc(Cl)ccc1O)C(Cl)(Cl)Cl | 1 | 3 | -1 | 2 | -12
Cc1ccc(Cn2c(=O)n(C)c(=O)c3sccc32)cc1 | -24 | 10 | -1 | -3 | -5
COc1ccc(Br)cc1CSC(=N)N | -6 | 22 | -1 | -5 | 3
CS(=O)(=O)Nc1nnc(SCC(=O)Nc2cccc([N+](=O)[O-])c2)s1 | -79* | 2 | -1 | -4 | 1
Cc1cccc(C)c1OCCn1c(C2CC(=O)N(c3cccc(Cl)c3)C2)nc2ccccc21 (stereo unspecified) | -5 | 7 | 2 | -1 | 1
O=c1ccc2cc(S(=O)(=O)N3CCN(c4ccccc4F)CC3)ccc2[nH]1 | -34* | 12 | -1 | -10 | 1
O=C(Nc1ccccc1C(F)(F)F)N1CCC(CN2CCc3ccccc3C2)CC1 | -6 | 30* | 0 | 6 | 1
CCn1c(C(=O)NCc2cc(Br)ccc2OC)cc2oc3ccccc3c21 | 19 | 1 | 1 | -3 | 2
Nc1c(C(=O)NCc2ccc3c(c2)OCO3)nnn1CC(=O)Nc1ccc(Br)cc1 | 5 | 6 | -2 | -4 | 9
Cc1nc2c(C(=O)NCc3ccccc3Cl)cnn2c(C)c1Cc1c(F)cccc1Cl | 8 | 7 | 1 | 1 | -6
O=C(c1ccc(O)cc1)c1ccc(C(=O)c2ccc(O)cc2)cc1 | -80* | 22 | 0 | -10 | 7
COc1ccccc1CNc1ncc(-c2ccc(F)cc2)n1C | -62* | 6 | 0 | -8 | 0
COc1ccc2nc(-c3ccccc3)cc(C(=O)OCC(=O)NC3CC3)c2c1 | 7 | 6 | 0 | -2 | 3
O=C(NC(CC(=O)N1CCCC(C(F)(F)F)C1)c1ccccc1)c1ccccc1Cl (stereo unspecified) | -3 | 1 | 2 | -6 | 33*
Cc1cccc(CNC(=O)c2cccc(NC(=O)N3CCSc4ncccc43)c2)c1 | -35* | 1 | 0 | -4 | -5
O=S(=O)(Nc1cc(Cl)ccc1-n1cncn1)c1ccc(F)cc1 | -1 | 4 | 1 | -1 | -3
O=C(CN1C(=O)COc2ccc(S(=O)(=O)N3CCCC3)cc21)N1CCN(c2ccc(Cl)cc2)CC1 | 4 | 6 | -2 | 1 | 1
C/C=C/c1ccc(OCCn2nnc3ccccc32)c(OC)c1 | -9 | 11 | -1 | -2 | 0
SMILES | D1 antagonist | D1 ag | TRHR agonist | D1 PAM | TRHR PAM
CCOC(=O)c1cc(C)n(CC2CCC(C(=O)Nc3cccc(C(C)=O)c3)CC2)c1C (stereo unspecified) | -4 | -1 | 1 | 0 | 4
CCc1ccc2c(c1)c(=O)c(S(=O)(=O)c1ccc(F)cc1)cn2CC(=O)Nc1ccccc1OC | -7 | 7 | 1 | -1 | -1
COc1cccc(/C=C/C(=O)OCC(=O)NCC2CCCO2)c1 (stereo unspecified) | 16 | 4 | 0 | -2 | 0
CC(C)c1ccc(NC(=O)CCNS(=O)(=O)c2ccc3c(c2)oc(=O)n3C)cc1 | 5 | 2 | 0 | -3 | 1
CC(C)OC(=O)c1ccc(NC(=O)CSc2nc(-c3cccs3)cc(C(F)(F)F)n2)cc1 | -21 | 4 | 2 | -6 | 5
Cc1cc(C)c2c(c1)/C(=N/NS(=O)(=O)c1ccccc1)CCC2 | -97* | 6 | -1 | 7 | -2
CC(C)c1ccccc1OCC(=O)Nc1cc(S(=O)(=O)N2CCOCC2)ccc1N1CCCC1 | 32 | 1 | -1 | -2 | 6
COc1ccccc1NS(=O)(=O)c1cc(NC(=S)NCCN2CCOCC2)ccc1N1CCOCC1 | -34* | 1 | 0 | 1 | -8
Cc1ccc(S(=O)(=O)NNC(=O)C2Cc3c(ccc4ccccc34)O2)cc1 (stereo unspecified) | -23 | 33* | 0 | -3 | -4
C=CCNCCCCOc1ccc(OCc2ccccc2)cc1 | -6 | 45* | 1 | -5 | -1
CCCn1nc(NC(=O)c2cccc(Cl)c2)c2cc3cccc(C)c3nc21 | -9 | 1 | 0 | 0 | 2
Cc1ccccc1OCc1nnc(SCC(=O)O)n1-c1ccccc1 | 3 | 3 | 0 | -2 | 0
CCCCNC(=S)NNC(=O)c1csc(C(C)C)c1 | -45* | -1 | 0 | -4 | 3
CC(C)CNc1nc(S(=O)(=O)c2ccccc2)c(Cl)s1 | -37* | 2 | 0 | -7 | -12
CC(C)(C)c1cc(CCC(=O)NCC2CCCO2)cc(C(C)(C)C)c1O (stereo unspecified) | -1 | 2 | 0 | -5 | -4
CN(CCOc1ccccc1)S(=O)(=O)c1ccc2oc3ccccc3c2c1 | -43* | 40* | -1 | 7 | 3
Cc1ccccc1COC(=O)CCCC1=NS(=O)(=O)c2ccccc2N1 | -1 | 31* | 2 | -3 | -5
CCOC(=O)N1CCN(C(=O)c2cc3cc(Br)ccc3oc2=O)CC1 | -1 | 0 | 0 | 4 | 41*
Cc1c(C(=O)NCCc2ccccc2)cccc1-n1cnc2cccnc21 | -32* | -1 | 0 | -3 | 1
Cc1ccc(C)c(Nc2nn3c(=O)c4ccc(C(=O)NCc5cccs5)cc4nc3s2)c1 | 13 | 2 | 0 | 0 | 8
COc1ccc(/C=C/C(=O)Nc2cccc(C(C)=O)c2)cc1 | -40* | 4 | 0 | -4 | 5
O=C(CSc1oc(-c2ccco2)nc1S(=O)(=O)c1ccc(Cl)cc1)c1ccc(Cl)cc1 | 14 | 0 | 0 | 1 | 2
Cc1nn(C)c(C)c1S(=O)(=O)N(CC(=O)NCCc1ccc(Cl)cc1)c1ccc(C(C)C)cc1 | -10 | 4 | 1 | 0 | -1
